The record followed here is PubChem BioAssay (Tox21).

Unmarked numbers belong to inactive results. Inconclusive results are not listed. The source made the active and inactive calls. Unless noted, calls come from the whole dose curve; as a rule, active = well fitted curve in the direction sought with a large enough effect in the repeat runs; inconclusive = weak or mixed curves; inactive = no such curve, though single readings can be large; an effect the other way counts as inactive or inconclusive.

A short description of assay [1]: qHTS assay for small molecules that induce genotoxicity in human embryonic kidney cells expressing luciferase-tagged ATAD5 (AID 651632). Note: nearly all actives have a fitted effect of over 15% in size. The method, boiled down:
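HEK293T cells carrying a luciferase reporter tagged to ATAD5 were exposed to compound or DMSO vehicle for 16 hr at 37C, 5% CO2. Amplite was added, and after 30 min at room temperature luciferase activity was read as a marker of ATAD5 induction.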
For orientation: Quantitative high-throughput screening tests each substance at several concentrations.

Assay [2] in a line: qHTS assay for small molecule disruptors of the mitochondrial membrane potential - cell viability (AID 720634; calls by dose curve;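 note: human HepG2 liver cancer cells; series mostly up to about 83 µM; nearly all actives have a fitted effect of over 20% in size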). The method in brief: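 HepG2 cells seeded overnight at 37 C, then exposed to compound or DMSO for 1 hr at 37 C, 5% CO2. m-MPI dye added, then CellTiter-Glo for 30 min at room temperature; viability read as ATP luminescence.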
The nature of assay [3]: qHTS assay to test for compound auto fluorescence at 590 nm (red) in HepG2 cells (AID 720674). The method in brief: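 Intrinsic compound fluorescence in the red window (Ex/Em 540/590 nm) is measured in attached HepG2 cells exposed for 1 hr, DMSO vehicle as baseline, benchmarked to Rose Bengal sodium.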
The nature of assay [4]: qHTS assay to test for compound auto fluorescence at 535 nm (green) in HepG2 cells (AID 720675).
Assay [5] is described as follows: qHTS assay to test for compound auto fluorescence at 460 nm (blue) in HEK293 cells (AID 720678). The method, boiled down:
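Blue read-out at excitation 405 nm and emission 460 nm follows overnight compound exposure of HEK293 cells at 37C in 5% CO2. Activity is given as auto fluorescence equivalency to triamterene.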

Assay [6] is described as follows: qHTS assay to test for compound auto fluorescence at 590 nm (red) in HEK293 cells (AID 720679). The method, boiled down: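 Red channel, Ex/Em 540/590nm; signal expressed as equivalency to Rose Bengal sodium. HEK293, 2,000 cells/well, 10% dialyzed FBS; 23 nL compound pinned after 4-5 hr attachment; overnight 37C/5% CO2 before reading.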
Assay [7] can be described thus: qHTS assay to test for compound auto fluorescence at 535 nm (green) in HEK293 cells (AID 720680).
Assay [8] can be described thus: qHTS assay to test for compound auto fluorescence at 460 nm (blue) in HEK293 cell free culture (AID 720681). The method in brief: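 Test compounds were pinned into cell-free culture medium (DMEM with 10% FBS) and fluorescence was read directly at Ex/Em 405/460 nm. Signals were expressed as fluorescence equivalents of triamterene, with DMSO vehicle as control.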
The nature of assay [9]: qHTS assay to test for compound auto fluorescence at 535 nm (green) in HEK293 cell free culture (AID 720682). The method, boiled down:
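Cell-free medium (DMEM, 10% FBS) receives compound or DMSO by pintool. Plate read directly at Ex 485/Em 535 nm. Signal converted to fluorescein equivalency.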

A short description of assay [10]: qHTS assay to test for compound auto fluorescence at 590 nm (red) in HEK293 cell free culture (AID 720683). The method in brief: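 Tox21 10K library compounds were pinned into cell-free DMEM with 10% FBS and fluorescence was read at excitation 540 nm. Activity is expressed as Rose Bengal sodium equivalency.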
Assay [11] in a line: qHTS assay to test for compound auto fluorescence at 590 nm (red) in HepG2 cell free culture (AID 720684). The method, boiled down:
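Measured in medium alone (MEM containing 10% FBS) following pintool addition of compound; emission at 590 nm with 540 nm excitation, referenced to Rose Bengal sodium.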

Assay [12] is described as follows: qHTS assay to test for compound auto fluorescence at 460 nm (blue) in HepG2 cell free culture (AID 720685). The method in brief: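 Compound (23 nL) or DMSO pinned into cell-free MEM with 10% FBS; blue fluorescence read at 405/460 nm excitation/emission, expressed as auto-fluorescence equivalency to triamterene.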
A short description of assay [13]: qHTS assay to test for compound auto fluorescence at 535 nm (green) in HepG2 cell free culture (AID 720686).
Assay [14] in a line: qHTS assay to test for compound auto fluorescence at 460 nm (blue) in HepG2 cells (AID 720687). The method, boiled down:
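Cells (2,000/well in MEM with 10% FBS) attached overnight at 37 C, then were exposed to compound or DMSO for 1 hr at 37 C, 5% CO2. Fluorescence read at Ex/Em 405/460 nm, expressed as triamterene-equivalent signal.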

A short description of assay [15]: qHTS assay for small molecule agonists of the p53 signaling pathway - cell viability (AID 651633; calls by dose curve;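 note: p53RE-bla HCT reporter cells with a stable beta-lactamase p53 reporter; series mostly up to about 83 µM; nearly all actives have a fitted effect of over 30% in size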). The method, boiled down: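 p53RE-bla cells, seeded at 4,000 per well and rested 5 h at 37 C/5% CO2, received compounds in DMSO for 16 h at 37 C. CellTiter-Glo was then added, and luminescence was read after 30 min at room temperature to gauge cytotoxicity.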
Assay [16] can be described thus: qHTS assay for small molecules that induce genotoxicity in human embryonic kidney cells expressing luciferase-tagged ATAD5 - cell viability (AID 651634; calls by dose curve; note: nearly all actives have a fitted effect of over 25% in size). The method in brief:
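HEK293T cells expressing luciferase-tagged ATAD5 were exposed to compound or DMSO for 15.5 hr at 37C, 5% CO2. Viability was then read as live-cell protease activity by CellTiter-Fluor fluorescence after 30 min at 37C.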

Assay [17] in a line: qHTS assay for small molecule disruptors of the mitochondrial membrane potential (AID 720635). Note: potency is the fitted concentration of half-maximal effect. The method, boiled down:
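HepG2 cells (2,000/well) attached overnight at 37C, then took compound for 1 hr at 37C, 5% CO2. Mito-MPS dye was added for 30 min; fluorescence was read at 490/535 nm (monomers) and 540/590 nm (aggregates).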

Assay [18] has as its target Glucocorticoid receptor (Homo sapiens) (UniProt P04150). Description: qHTS assay to identify small molecule agonists of the glucocorticoid receptor (GR) signaling pathway (AID 720691; active = well fitted activation curve with a large enough effect in the signal ratio in the repeat runs, not every such curve was filed as active; the % refers to the signal ratio). The method, boiled down:
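GR-bla HeLa cells (beta-lactamase reporter under glucocorticoid response element) were plated 4 h at 37 C/5% CO2, given compounds in DMSO, and incubated 18 h at 37 C. LiveBLAzer B/G FRET substrate was added for 2 h at room temperature, then fluorescence intensity read.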

The target is the same in assay [19]. Description: qHTS assay to identify small molecule antagonists of the glucocorticoid receptor (GR) signaling pathway (AID 720692; active = well fitted inhibition curve with a large enough effect in the signal ratio in the repeat runs, not every such curve was filed as active; the % refers to the signal ratio; note: potency is the fitted concentration of half-maximal effect). The method, boiled down: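 GR-bla HeLa cells (beta-lactamase reporter under glucocorticoid response element) were pre-plated 4 h at 37 C, treated with compounds plus 5 nM dexamethasone (final) for 18 h, then read by LiveBLAzer B/G FRET fluorescence after 2 h.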
% is set by controls: 0 for no effect and ±100 for the full control effect.

Sequence of Glucocorticoid receptor (Homo sapiens) (P04150 whole entry, looked up): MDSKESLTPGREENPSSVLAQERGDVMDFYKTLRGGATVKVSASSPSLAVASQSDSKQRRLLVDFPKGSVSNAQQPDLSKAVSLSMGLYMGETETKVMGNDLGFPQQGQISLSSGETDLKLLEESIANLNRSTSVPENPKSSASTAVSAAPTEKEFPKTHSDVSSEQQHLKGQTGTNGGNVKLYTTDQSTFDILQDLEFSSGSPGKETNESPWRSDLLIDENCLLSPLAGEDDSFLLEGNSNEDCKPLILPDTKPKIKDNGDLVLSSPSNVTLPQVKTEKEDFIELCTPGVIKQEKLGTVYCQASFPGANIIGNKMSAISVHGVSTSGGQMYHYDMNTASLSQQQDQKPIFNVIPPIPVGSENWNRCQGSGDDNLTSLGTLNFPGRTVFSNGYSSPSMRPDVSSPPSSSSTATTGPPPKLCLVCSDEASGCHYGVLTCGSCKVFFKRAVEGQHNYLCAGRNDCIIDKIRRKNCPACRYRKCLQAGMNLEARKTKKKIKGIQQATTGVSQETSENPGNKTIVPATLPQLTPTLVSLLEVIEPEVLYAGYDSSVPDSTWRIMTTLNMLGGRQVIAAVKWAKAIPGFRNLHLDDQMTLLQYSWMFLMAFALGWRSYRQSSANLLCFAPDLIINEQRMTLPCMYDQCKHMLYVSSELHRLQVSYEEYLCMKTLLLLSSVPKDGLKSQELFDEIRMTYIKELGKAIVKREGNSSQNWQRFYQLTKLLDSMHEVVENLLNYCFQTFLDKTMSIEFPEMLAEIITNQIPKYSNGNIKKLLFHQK

`CC(=O)NC1(c2cccc(F)c2)CCN(CC[C@@]2(c3ccc(Cl)c(Cl)c3)CN(c3ccccc3)C(=O)CO2)CC1`: the Potency entry in [1], in assay [2], in [5], in assay [8], in assay [12] and in [14] was “inactive” throughout. Moreover, the call in [3], in assay [4], in assay [6], in assay [7], in assay [9] and in assay [10] was inactive. In addition, the compound was classed as inactive in assay [11] and in assay [13].

Turning to `C[C@@H]1CN(CCCn2c3ccccc3c3ccccc32)C[C@H](C)N1`, the Potency result in [1], in assay [2], in [5], in assay [8], in assay [12] and in [14] was “inactive” throughout. In addition, the compound was called inactive in assay [3], in assay [4], in [6], in assay [7], in [9] and in [10]. In addition, the result in assay [11] and in [13] was inactive.

As for `O=C1c2ccccc2C(=O)C1c1nc2ccccc2c(Br)c1O`, the Potency entry in assay [15], in assay [16], in assay [2], in [8], in assay [12] and in assay [14] was “inactive” each time. Moreover, the Potency entry in assay [18] and in assay [19] was “inactive” throughout. Also, the Potency in assay [17] was 21.7 µM (active). For the same compound, the compound was called inactive in assay [4], in assay [6], in assay [9], in assay [10], in assay [11] and in assay [13].

Consider `C1COC1`, for which the Potency entry in assay [15], in assay [16], in assay [2], in [17], in [8] and in assay [12] was “inactive” in each case. For the same compound, the Potency entry in assay [14], in assay [18] and in [19] was “inactive” throughout. For the same compound, the result in assay [3], in assay [4], in assay [6], in [7], in assay [9] and in assay [10] was inactive. In addition, the call in [11] and in [13] was inactive.

`C[C@@H](CN(C)C)CN1c2ccccc2Sc2ccccc21`: the Potency result in assay [15], in assay [2] and in assay [18] was “inactive” throughout. The fluorescence, % of fluorescein control is 0.0297% [at 18.6 µM] in assay [4] and -0.0052% [at 18.6 µM] in [13]. Also, in assay [5], the fluorescence, % of triamterene was -0.151% [at 18.6 µM]. The fluorescence, % of fluorescent control in assay [6] was -0.0905% [at 18.6 µM]; in assay [8], 0.0136% [at 18.6 µM]; in assay [10] it was 0.012% [at 18.6 µM]; in assay [12], 0.0401% [at 18.6 µM]; in [14] it was -0.0799% [at 18.6 µM]. The fluorescence, % of fluorescein in [7] is -0.0143% [at 18.6 µM]. Further, in assay [9], the activity change is -0.0963% [at 18.6 µM]. Besides, in assay [11], the fluorescence, % of Rose Bengal is -0.209% [at 18.6 µM].

In the case of `O=C(Nc1cccc2c(=O)cc(-c3nn[nH]n3)oc12)c1ccc(OCCCCc2ccccc2)cc1`, the Potency result in assay [15], in [16], in assay [2], in assay [5], in assay [8] and in assay [14] was “inactive” in each case. Moreover, the call in assay [3], in assay [4], in assay [6], in assay [7], in [9] and in assay [10] was inactive. Further, the compound was called inactive in assay [11] and in assay [13].

In the case of `C=CCc1ccccc1OCC(O)CNC(C)C` (configuration not stated), the Potency entry in assay [15], in assay [16], in assay [2], in assay [5], in assay [8] and in assay [12] was “inactive” each time. In addition, the Potency result in [14] was “inactive”. The compound was called inactive in assay [3], in assay [4], in assay [6], in [7], in assay [10] and in assay [11]. Further, the call in assay [13] was inactive.

Take `C=C(C)C(=O)OCCOCCOC(=O)C(=C)C`: the Potency entry in assay [1], in assay [2], in [17], in assay [5], in assay [8] and in assay [12] was “inactive” each time. For the same compound, the Potency entry in [14] was “inactive”. The call in assay [3], in [4], in assay [6], in assay [7], in assay [9] and in assay [10] was inactive. The result in assay [11] and in [13] was inactive.

Regarding `CC(=O)OCC(=O)NCCCOc1cccc(CN2CCCCC2)c1`, the Potency entry in [15], in [16], in assay [2], in assay [17], in assay [8] and in assay [12] was “inactive” throughout. The Potency entry in assay [14] is “inactive”. Further, the compound was classed as inactive in assay [3], in assay [4], in assay [6], in assay [9], in [10] and in [11]. Further, in assay [13], the result was inactive.

For `CCCCC(CC)COP(=O)(O)O` (configuration not stated), the Potency entry in assay [1], in [16], in assay [5], in [8], in assay [12] and in [14] was “inactive” in each case. The Potency entry in [18] is “inactive”. In addition, the call in assay [3], in assay [4], in assay [6], in [9], in [10] and in assay [11] was inactive. Also, the result in [13] was inactive. In assay [19], the Potency was 49.8 µM (active).

`CCCCN1CCCC1C(=O)Nc1c(C)cc(C)cc1C` (configuration not stated): the Potency result in [15], in assay [16], in assay [2], in assay [5], in assay [8] and in assay [12] was “inactive” throughout. In addition, the Potency result in assay [14], in assay [18] and in assay [19] was “inactive” in each case. Further, the outcome in assay [4], in [6], in assay [7], in assay [9], in assay [10] and in [11] was inactive. Moreover, the call in [13] was inactive.
